Our source for the growth inhibition values is PubChem BioAssay (NCI).

Molecules are shown by their SMILES. This is part of a sample that, as a whole, favours compounds with a hit. Of some 79,000 tested, about 15% had one in any assay. A number with no mark means an inactive call. Rule as the data show it: active = growth inhibition above about 70%; inactive = the rest.

The assay is described as follows: NCI Yeast Anticancer Drug Screen. Data for the cln2 rad14 strain (AID 165).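 Also: 0% = growth equal to vehicle treated cultures.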 As to conditions: S. cerevisiae cln2 rad14 strain, at 5.0 µM (retest, dose inferred, filed as 0.5), stronger effect = higher value. Put shortly:
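Relative to vehicle controls, growth inhibition of compound-treated cln2 rad14 yeast was recorded.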
In the case of `CCc1ccc(/C(C)=N/NC(N)=S)cc1`, the growth inhibition was -18%.
On to `CC(C)/C=C1\CCOC1=O`, for which the growth inhibition was 5%.
The figure for `COc1c(C(=O)/C(=N/Nc2ccccc2)C(C)=O)c(O)c(OC)c2occc12` is -19%.
For `COc1ccc(CC/C(=N/O)c2ccccc2)cc1`, the growth inhibition is -10%.
With `CCOC(=O)C1(C#N)C(c2ccccc2)C1(C#N)C#N` (stereo not drawn), the growth inhibition was 9%.
As for `COc1ccc(OC)c(/C=C/NC=O)c1`, the growth inhibition was -15%.
As to `CC(=O)Oc1ccc(-c2ccc(Br)cc2)cc1`, the growth inhibition is -11%.
Then `COC(=O)/C(C#N)=C/c1cc(OC)c(O)cc1Br`, with 35%; and `CCC(C1SC(=S)NC1=O)C1SC(=S)NC1=O` (stereo not drawn), with -9%; and `CCC(C)c1ccc(O)c(C(C)c2ccccc2)c1` (stereo not drawn), with 49%.
In the case of `C/C(=N\NC(=S)N1CCN(c2ccccc2)CC1)c1nccs1`, the growth inhibition was 22%.
In the case of `COc1ccc2c(C(=O)c3ccccc3)c3[n+](cc2c1OC)CCc1cc2c(cc1-3)OCO2`, the growth inhibition is -4%.
Turning to `Cc1cccc(C[N+](C)(C)CCCO)c1C`, the growth inhibition was 2%.
Consider `c1ccc(N=C2SC3=NCCN3C2=Nc2ccccc2)cc1`, for which the growth inhibition is 31%.
In the case of `Cc1ccc(SCc2ccccc2Cl)nn1`, the growth inhibition was 3%.
Consider `CCCc1cc(=O)oc2c3c(c4c(c12)OC(C)(C)CC4)O[C@H](C)[C@H](C)C3=O`, for which the growth inhibition is -6%.
Turning to `CC1(C)COC(c2cccc(C(O)c3ccc(Cl)cc3)c2)=N1` (stereo not drawn), the growth inhibition is -2%.
Consider `CCOC(=O)c1cc(NC(=O)c2cc(NC(=O)c3cc(NC(=O)c4c(-c5ccccc5)noc4C)cn3C)cn2C)cn1C`, for which the growth inhibition is -5%.
